# Measured values taken from PubChem BioAssay.
# Active and inactive are the calls of the source.
# How the values were obtained:
# [1] = small molecules captured by biotinylated probe aFSTL3 – biochemical, small-molecule microarray, fluorescence 635/667, stem cell growth factor project, primary screen (AID 1064); conditions: higher = more signal;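 note: measures binding of the biotinylated anti-FSTL3 antibody to printed compounds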
# [2] = binders from COS7 lysate, DM2A8 probe, primary screen, torsin A project, cell lysate, small-molecule microarray, fluorescence 635/667 (AID 1065); conditions: higher = more signal, COS7 lysate expressing mutant human TOR1A
# [3] = small molecules captured by biotinylated probe aFGF2 – biochemical, small-molecule microarray, fluorescence 635/667, stem cell growth factor project, primary screen (AID 1067); conditions: higher = more signal;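 note: measures binding of biotinylated aFGF2 protein to printed compounds on slides; z-score merges feature fluorescence and signal-to-noise across triplicate slides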
# [4] = small molecules captured by biotinylated probe aFGF10 – biochemical, small-molecule microarray, fluorescence 635/667, stem cell growth factor project, primary screen (AID 1071); conditions: higher = more signal;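 note: score merges 667 nm spot intensity and signal to noise from triplicate slides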
# [5] = molecular target: Neurogenic locus notch homolog protein 2 (Homo sapiens) (UniProt Q04721); experiment: small molecules binding Notch2 protein – biochemical, small-molecule microarray, 635 nm fluorescence, stem cell growth factors, primary screen (AID 1073); conditions: higher = more signal
# Sequence of Neurogenic locus notch homolog protein 2 (Homo sapiens) (Q04721 whole entry, looked up, canonical isoform): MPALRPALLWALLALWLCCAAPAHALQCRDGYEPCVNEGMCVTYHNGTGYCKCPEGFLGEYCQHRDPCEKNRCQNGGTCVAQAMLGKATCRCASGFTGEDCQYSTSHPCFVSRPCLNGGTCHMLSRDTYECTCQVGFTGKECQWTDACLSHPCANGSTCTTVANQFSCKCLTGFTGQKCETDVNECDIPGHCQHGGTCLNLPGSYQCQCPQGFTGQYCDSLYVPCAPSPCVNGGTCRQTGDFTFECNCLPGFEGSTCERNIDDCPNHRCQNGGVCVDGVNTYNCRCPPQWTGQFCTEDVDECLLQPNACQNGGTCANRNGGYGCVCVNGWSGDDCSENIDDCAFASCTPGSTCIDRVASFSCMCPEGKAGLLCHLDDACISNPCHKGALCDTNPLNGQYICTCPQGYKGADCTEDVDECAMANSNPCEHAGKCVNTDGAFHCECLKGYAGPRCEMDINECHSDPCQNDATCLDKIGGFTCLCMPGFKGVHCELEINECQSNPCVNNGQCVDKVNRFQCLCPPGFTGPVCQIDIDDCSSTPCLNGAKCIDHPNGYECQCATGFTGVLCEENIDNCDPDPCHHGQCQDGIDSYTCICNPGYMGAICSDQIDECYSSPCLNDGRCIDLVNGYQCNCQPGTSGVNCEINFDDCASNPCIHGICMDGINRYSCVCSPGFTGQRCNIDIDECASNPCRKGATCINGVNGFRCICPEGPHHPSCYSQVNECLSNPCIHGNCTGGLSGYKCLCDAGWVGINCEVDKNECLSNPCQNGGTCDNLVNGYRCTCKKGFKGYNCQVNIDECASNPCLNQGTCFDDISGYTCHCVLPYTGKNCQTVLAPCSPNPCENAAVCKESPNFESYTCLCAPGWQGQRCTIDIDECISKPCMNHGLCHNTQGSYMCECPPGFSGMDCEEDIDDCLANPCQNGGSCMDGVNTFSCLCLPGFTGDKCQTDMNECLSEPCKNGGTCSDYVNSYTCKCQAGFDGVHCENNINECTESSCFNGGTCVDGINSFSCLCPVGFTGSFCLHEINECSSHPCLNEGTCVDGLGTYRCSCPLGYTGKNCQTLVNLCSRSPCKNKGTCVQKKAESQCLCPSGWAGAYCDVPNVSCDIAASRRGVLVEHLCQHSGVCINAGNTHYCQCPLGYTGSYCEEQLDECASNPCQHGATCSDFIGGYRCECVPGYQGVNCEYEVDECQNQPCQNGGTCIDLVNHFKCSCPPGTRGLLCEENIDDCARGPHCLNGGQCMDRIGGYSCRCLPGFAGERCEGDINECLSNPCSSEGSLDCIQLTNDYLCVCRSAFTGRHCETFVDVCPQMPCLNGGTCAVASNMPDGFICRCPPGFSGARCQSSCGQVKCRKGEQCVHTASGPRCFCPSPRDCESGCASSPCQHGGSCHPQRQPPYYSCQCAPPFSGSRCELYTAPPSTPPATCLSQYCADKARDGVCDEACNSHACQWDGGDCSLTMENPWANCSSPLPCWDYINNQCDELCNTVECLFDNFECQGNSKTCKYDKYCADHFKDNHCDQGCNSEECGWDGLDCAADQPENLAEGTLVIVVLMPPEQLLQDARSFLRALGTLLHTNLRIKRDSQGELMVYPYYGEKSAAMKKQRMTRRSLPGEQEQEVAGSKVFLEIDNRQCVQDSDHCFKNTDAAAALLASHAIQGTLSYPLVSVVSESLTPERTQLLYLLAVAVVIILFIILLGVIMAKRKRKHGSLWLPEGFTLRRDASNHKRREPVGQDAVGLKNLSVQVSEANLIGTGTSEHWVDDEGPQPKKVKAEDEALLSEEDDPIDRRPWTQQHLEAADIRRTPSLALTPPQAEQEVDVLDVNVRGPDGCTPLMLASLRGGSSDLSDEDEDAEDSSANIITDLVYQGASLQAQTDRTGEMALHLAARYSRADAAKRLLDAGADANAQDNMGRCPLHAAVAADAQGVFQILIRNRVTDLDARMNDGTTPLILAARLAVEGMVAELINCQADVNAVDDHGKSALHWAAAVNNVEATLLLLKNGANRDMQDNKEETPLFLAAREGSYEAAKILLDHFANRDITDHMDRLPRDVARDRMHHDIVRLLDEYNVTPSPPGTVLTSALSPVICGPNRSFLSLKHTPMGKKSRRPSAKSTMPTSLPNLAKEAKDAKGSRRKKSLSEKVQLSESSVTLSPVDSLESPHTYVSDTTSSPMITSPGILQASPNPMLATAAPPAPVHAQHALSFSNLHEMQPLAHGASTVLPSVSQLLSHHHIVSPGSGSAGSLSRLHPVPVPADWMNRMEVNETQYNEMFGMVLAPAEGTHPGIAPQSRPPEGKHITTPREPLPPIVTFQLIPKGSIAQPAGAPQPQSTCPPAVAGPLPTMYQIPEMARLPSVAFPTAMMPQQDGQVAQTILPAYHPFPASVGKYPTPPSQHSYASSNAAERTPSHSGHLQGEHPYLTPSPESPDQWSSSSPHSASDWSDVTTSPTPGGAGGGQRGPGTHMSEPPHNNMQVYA
# [6] = molecular target: Pro-neuregulin-1, membrane-bound isoform (Homo sapiens) (UniProt Q02297); experiment: small molecules binding neuregulin-1 protein – biochemical, small-molecule microarray, fluorescence 635/667, psychiatric disease protein project, primary screen (AID 1075); conditions: NRG1 binding, 635 nm fluorescence, higher = more signal;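 note: score combines 667 nm spot fluorescence with signal to noise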
# [7] = system: Neuregulin-1 EGF-like domain; experiment: small molecules binding NRG1 EGF domain – biochemical, small-molecule microarray, 635 nm fluorescence, primary screen (AID 1081); conditions: higher = more signal;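 note: binding of the protein to compounds printed on small-molecule microarray slides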
# [8] = FRG1 expression reporter modulators in myotubes – cell-based, C2C12 myotubes, firefly/Renilla luciferase, luminescence, FRG1 inhibition for FSHD, primary screen (AID 1084); conditions: FRG1 promoter luciferase, higher = more signal, called active from +8 up or from −8 down
# [9] = small molecules captured by biotinylated probe aFST – biochemical, small-molecule microarray, fluorescence 635/667, stem cell growth factor project, primary screen (AID 1086); conditions: higher = more signal;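 note: score merges 667 nm fluorescence with signal-to-noise of each printed compound spot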
# [10] = binders of probe aHhip on microarray, primary screen, stem cell growth factor project, biochemical, small-molecule microarray, fluorescence 635/667 (AID 1087); conditions: higher = more signal;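 note: score merges spot fluorescence at 667nm with spot signal to noise ratio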
# [11] = system: PRMT1 (protein arginine N-methyltransferase 1); experiment: small molecules binding arginine methyltransferase PRMT1 – biochemical, small-molecule microarray, 635 nm fluorescence, primary screen (AID 1088); conditions: higher = more signal;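 note: binding of Prmt1 protein to compounds spotted on small-molecule microarray slides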
# [12] = growth effects on S. cerevisiae YJM789 – YJM789 clinical isolate, OD600, 24 h, basal, primary screen (AID 1089); conditions: higher = more signal, called active from +8 up or from −8 down;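 note: growth of clinical yeast isolate S. cerevisiae YJM 789 seeded 1000 cells per well; test concentration not given here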
# [13] = S. pombe growth modifiers, basal conditions – strain 972, OD600, 24 h, no modulator, primary screen (AID 1090);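 note: basal condition with compound alone and no growth modifier present; test concentration not given here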; conditions: S. pombe 972 growth, higher = more signal, called active from +8 up or from −8 down
# [14] = budding yeast growth modifiers under rapamycin – strain BY4716, OD600, 96 h, primary screen (AID 1091); note: test concentration not given here; conditions: S. cerevisiae BY4716 + rapamycin, higher = more signal, called active from +8 up or from −8 down
# [15] = molecular target: Torsin-1A-interacting protein 2 (Homo sapiens) (UniProt Q8NFQ8); experiment: small molecules binding lysate-expressed LULL1 – cell lysate, human LULL1 lysate, 635/667 nm fluorescence, primary screen (AID 1092); conditions: small-molecule microarray, hLULL1 lysate binding, 635 nm fluorescence; higher = more signal;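 note: probe is lysate of COS7 cells overexpressing human LULL1; score merges per-feature 667 nm fluorescence with signal-to-noise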
# [16] = optical density change of DRC41 E. coli – strain DRC41, OD650, 24 h, E. coli filamentation project, primary screen (AID 1093);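 note: MC1000 strain lacking acrAB efflux and sulA so SOS filamentation is blocked; test concentration not given here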; conditions: E. coli DRC41 growth, higher = more signal, called active from +8 up or from −8 down
# [17] = probe aLefty2 binding to arrayed compounds – biochemical, biotinylated probe, 635/667 nm fluorescence, primary screen (AID 1094); conditions: small-molecule microarray, higher = more signal;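 note: score merges spot fluorescence near 667 nm with spot signal-to-noise ratio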
# [18] = system: Noggin (protein binding on small-molecule microarray); experiment: small molecules binding Noggin protein – biochemical, 635/667 nm fluorescence, primary screen (AID 1095); conditions: 635 nm fluorescence, higher = more signal;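 note: score merges 667 nm feature fluorescence with signal to noise over triplicate slides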
# [19] = molecular target: Neurogenic locus notch homolog protein 3 (Homo sapiens) (UniProt Q9UM47); experiment: small molecules binding NOTCH3 protein – biochemical, 635/667 nm fluorescence, primary screen (AID 1096); conditions: small-molecule microarray, 635 nm fluorescence, higher = more signal
# Sequence of Neurogenic locus notch homolog protein 3 (Homo sapiens) (Q9UM47 whole entry, looked up): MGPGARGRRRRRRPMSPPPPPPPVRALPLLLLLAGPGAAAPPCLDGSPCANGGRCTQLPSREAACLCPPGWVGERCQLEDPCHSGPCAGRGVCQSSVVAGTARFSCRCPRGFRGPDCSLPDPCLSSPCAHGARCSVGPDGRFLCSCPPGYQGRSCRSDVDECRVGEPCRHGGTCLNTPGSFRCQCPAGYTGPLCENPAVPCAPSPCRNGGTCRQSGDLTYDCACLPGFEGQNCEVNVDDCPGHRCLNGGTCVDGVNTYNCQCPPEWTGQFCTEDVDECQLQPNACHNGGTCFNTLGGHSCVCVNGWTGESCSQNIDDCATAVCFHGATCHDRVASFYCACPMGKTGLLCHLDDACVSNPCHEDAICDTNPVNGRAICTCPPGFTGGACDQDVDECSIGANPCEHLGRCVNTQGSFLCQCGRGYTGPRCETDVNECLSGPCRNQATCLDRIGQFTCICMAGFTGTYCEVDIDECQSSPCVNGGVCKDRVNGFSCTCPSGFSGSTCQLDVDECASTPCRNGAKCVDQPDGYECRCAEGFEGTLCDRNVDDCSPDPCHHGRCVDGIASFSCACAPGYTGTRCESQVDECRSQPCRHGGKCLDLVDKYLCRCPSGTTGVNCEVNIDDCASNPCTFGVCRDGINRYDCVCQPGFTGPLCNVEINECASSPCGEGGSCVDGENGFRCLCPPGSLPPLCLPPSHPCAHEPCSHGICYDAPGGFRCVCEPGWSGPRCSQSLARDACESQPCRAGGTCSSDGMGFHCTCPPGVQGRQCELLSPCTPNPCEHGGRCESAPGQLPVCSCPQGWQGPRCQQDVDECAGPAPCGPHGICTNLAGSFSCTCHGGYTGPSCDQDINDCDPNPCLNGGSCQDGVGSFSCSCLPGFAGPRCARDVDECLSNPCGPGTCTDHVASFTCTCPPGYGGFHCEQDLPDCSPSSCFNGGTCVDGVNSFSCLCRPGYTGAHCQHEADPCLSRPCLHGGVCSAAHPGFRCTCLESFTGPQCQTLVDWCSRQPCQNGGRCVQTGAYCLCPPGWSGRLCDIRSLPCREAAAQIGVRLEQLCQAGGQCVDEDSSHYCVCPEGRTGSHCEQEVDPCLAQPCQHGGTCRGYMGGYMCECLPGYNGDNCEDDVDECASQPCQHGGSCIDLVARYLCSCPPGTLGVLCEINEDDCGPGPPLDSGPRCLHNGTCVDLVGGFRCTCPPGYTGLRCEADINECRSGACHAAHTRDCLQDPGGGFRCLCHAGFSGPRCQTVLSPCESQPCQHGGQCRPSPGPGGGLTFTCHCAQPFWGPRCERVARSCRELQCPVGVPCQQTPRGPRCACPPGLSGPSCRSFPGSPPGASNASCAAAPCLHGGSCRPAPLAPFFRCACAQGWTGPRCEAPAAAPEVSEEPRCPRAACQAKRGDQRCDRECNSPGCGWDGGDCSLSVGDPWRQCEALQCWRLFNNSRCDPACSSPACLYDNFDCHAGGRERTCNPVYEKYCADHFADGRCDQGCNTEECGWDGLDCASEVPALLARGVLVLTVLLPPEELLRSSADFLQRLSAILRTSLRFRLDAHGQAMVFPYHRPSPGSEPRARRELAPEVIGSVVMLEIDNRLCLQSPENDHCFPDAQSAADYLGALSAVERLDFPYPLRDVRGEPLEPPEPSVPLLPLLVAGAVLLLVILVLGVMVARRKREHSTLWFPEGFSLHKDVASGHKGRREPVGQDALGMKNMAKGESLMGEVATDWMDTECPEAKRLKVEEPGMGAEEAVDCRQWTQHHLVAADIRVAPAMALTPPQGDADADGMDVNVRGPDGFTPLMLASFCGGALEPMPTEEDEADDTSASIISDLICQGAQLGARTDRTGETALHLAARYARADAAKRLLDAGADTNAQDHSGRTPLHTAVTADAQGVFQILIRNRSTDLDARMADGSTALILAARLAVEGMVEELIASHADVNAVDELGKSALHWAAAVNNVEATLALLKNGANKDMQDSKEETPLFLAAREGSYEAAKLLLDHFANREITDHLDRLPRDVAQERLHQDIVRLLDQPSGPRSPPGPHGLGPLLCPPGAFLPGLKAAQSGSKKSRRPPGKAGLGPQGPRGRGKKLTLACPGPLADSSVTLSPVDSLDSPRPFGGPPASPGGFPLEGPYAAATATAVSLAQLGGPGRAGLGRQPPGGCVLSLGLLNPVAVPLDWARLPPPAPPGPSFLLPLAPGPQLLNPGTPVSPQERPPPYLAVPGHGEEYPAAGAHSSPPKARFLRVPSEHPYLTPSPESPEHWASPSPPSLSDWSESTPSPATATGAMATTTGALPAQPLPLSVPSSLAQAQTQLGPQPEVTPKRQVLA
# [20] = probe aEGFR binding to arrayed compounds – biochemical, biotinylated probe, 635/667 nm fluorescence, primary screen (AID 1097); conditions: small-molecule microarray, higher = more signal;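 note: probe is a biotinylated anti-EGFR antibody binding compounds printed on slides; score combines fluorescence near 667 nm and signal to noise of each spot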
Structure (SMILES),composite z-score [1],composite z-score [2],composite z-score [3],composite z-score [4],composite z-score [5],composite z-score [6],composite z-score [7],z-score [8],composite z-score [9],composite z-score [10],composite z-score [11],z-score [12],z-score [13],z-score [14],composite z-score [15],z-score [16],composite z-score [17],composite z-score [18],composite z-score [19],composite z-score [20]
COCCn1c(C(=O)N(C)C)cc2c1C[C@H]1CN(C(=O)c3ccccc3)[C@@](Cc3ccc(F)cc3)(C(=O)OC)[C@@H]21,0.0407,-0.0248,0.203,0.651,1.56,1.11,0.998,0.592 (inactive),0.576,-0.0347,0.0294,0.296 (inactive),0.75 (inactive),0.247 (inactive),3.05,0.782 (inactive),0.214,-0.3,0.328,0.0492
O=c1cccc(-c2ccc3ccccc3c2)o1,0.636,-0.0452,0.114,-0.183,-0.383,-0.288,-0.602,7.42 (inactive),0.389,-0.0022,-0.387,-11.9 (active),-15 (active),-3.02 (inactive),-0.0751,1.82 (inactive),0.0673,-0.0993,-0.349,-0.138
COC(=O)[C@@]1(Cc2ccccc2)[C@H]2c3cc(C(=O)N(C)C)n(Cc4cc(F)c(F)c(F)c4)c3C[C@H]2CN1C(=O)c1ccccc1,0.683,-0.166,0.117,1.23,1.68,2.02,1.16,1.47 (inactive),0.437,0.776,0.664,0.103 (inactive),1.52 (inactive),0.405 (inactive),3.22,-0.832 (inactive),0.461,0.137,1.04,0.218
CC1(C)C(=O)C(c2ccccc2)=C2CN3C(=O)N(CCc4ccccc4)C(=O)C3(Cc3ccccc3)C=C21 (stereo not given),0.0442,-0.219,-0.0465,0.235,1.63,0.328,0.949,0.586 (inactive),1.15,-0.11,-0.377,0.672 (inactive),2.28 (inactive),5.82 (inactive),2.83,-0.723 (inactive),0.336,-0.264,1.12,0.164
COC(=O)c1c(CC[C@@H](CO)NC(=O)Nc2ncn[nH]2)oc(C(=O)Cc2ccccc2)c1C(=O)OC,-0.468,-0.0764,-0.214,0.511,1.21,0.163,0.778,0.004 (inactive),0.524,0.0722,1.08,-0.342 (inactive),0.387 (inactive),0.285 (inactive),2.99,-0.871 (inactive),-0.016,0.565,1.17,-0.0697
